# Experimental data reported in PubChem BioAssay AID488943 (Broad Institute, 2010).
# Results with a measured potency or affinity are listed apart. Values without a mark were called inactive.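 Rule for the calls: active = compounds with a fitted half-maximal inhibitory dose at or below ten times their top tested dose; inconclusive = flat curve at 30 to 70% inhibition, or poor fit; inactive = the rest.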
# Experiment: C. albicans growth inhibition with fluconazole – CaCi-2 strain, Alamar Blue, dry powder, set 4, dose response (AID 488943)
# Conditions: C. albicans CaCi-2 (fluconazole-resistant clinical isolate) + fluconazole, 48 h; series mostly up to 6 µM; activity change, negative = inhibition: at the top concentration
row,Compound,"activity change, negative = inhibition [%]"
1,O=C(C1CC1)N1CCN(c2ccnc3cc(Cl)ccc23)CC1,-28.7
2,O=C(c1ccc(Cl)cc1)N1CCCN(c2ccnc3cc(Cl)ccc23)CC1,-25.6
3,Cc1cccc(N2CCN(C(=O)c3ccc(Cl)cc3)CC2)n1,-9.45
4,CC(C)C(=O)N1CCN(c2ccnc3cc(Cl)ccc23)CC1,-14.5
5,O=C(c1ccc(Cl)cc1)N1CCN(c2ccncc2)CC1,-18.9
6,O=C(c1ccc(Cl)cc1)N1CCN(c2cc(C(F)(F)F)nc3ccccc23)CC1,10.5
7,COc1cccnc1N1CCN(C(=O)c2ccc(Cl)cc2)CC1,-19.6
8,O=C(c1ccc(Cl)cc1)N1CCN(c2ccnc3ccccc23)CC1,-24.1
9,O=C(c1ccc(Cl)cc1)N1CCN(c2cccc(C(F)(F)F)n2)CC1,-5.41
10,Cc1cc(N2CCN(C(=O)c3ccc(Cl)cc3)CC2)c2ccccc2n1,6.08
11,CCCC(=O)N1CCN(c2ccnc3cc(Cl)ccc23)CC1,-28.2
12,O=C(c1ccc(Cl)cc1)N1CCNCC1,13.3
13,COc1cccc2c(N3CCN(C(=O)c4ccc(Cl)cc4)CC3)cc(C)nc12,10.9
14,O=S(=O)(c1ccc(Cl)cc1)N1CCN(c2ccnc3cc(Cl)ccc23)CC1,-10.1
15,COCCC(=O)N1CCN(c2ccnc3cc(Cl)ccc23)CC1,-13.7
16,CCCCNC(=O)N1CCN(c2ccnc3cc(Cl)ccc23)CC1,1.3
